# U2OS ROS induce: ROS inducers in U2OS cancer cells, primary screen, cell-based, H2DCF-DA fluorescence; U2OS ROS induction; ROS induction (% of piperlongumine), % at 10 µM; 46,000 tested, 2% active; AID 624156, 2012; in the data active = ROS induction above about 79%, passing the limit was not always enough;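 note: 0% = DMSO vehicle median and 100% = reference compound median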
# YB-1 expr inh: inhibitors of YB-1 gene expression, primary screen, cell-based, fluorescence; AID 434959, 2010; U2OS, qRT-PCR YB-1 vs CDIP delta delta Cp, 16 h; stronger effect = higher value; zero = DMSO, each unit about twofold; delta delta Cp (YB-1 minus CDIP) (no concentration beside the values); 30,000 tested, 0.37% active;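 active = delta delta Cp rounded down to an integer at or above 3, about 3 SD of DMSO wells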;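 note: higher means less YB-1 transcript or more CDIP transcript relative to DMSO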
# The depositor's hits bear a star; / = not tested or not shown. Rows were chosen to be rich in hits. Some 2.3% of all compounds tested hit in one or more screens of this group.
SMILES,U2OS ROS induce,YB-1 expr inh
CC(C)NC(=O)Nc1ccc2c(c1)CC(=O)N([C@H](C)CO)C[C@@H](C)[C@@H](CN(C)Cc1ccc(Oc3ccccc3)cc1)O2,129*,-0.16
N#Cc1c(-c2ccccc2)cc(-c2cccs2)nc1SCS(=O)Cc1ccccc1 (configuration not stated),108*,/
COc1ccccc1NC(=O)C1=C(C)Nc2ncnn2C1c1ccccc1C(=O)O (configuration not stated),-6,/
COCCOC(=O)N1C(=O)[C@@]2(c3cc(C#CCC(C(=O)OC)C(=O)OC)ccc31)[C@H](C(=O)N1CCN(c3ncccn3)CC1)[C@H]1C(=O)O[C@H](c3ccccc3)[C@H](c3ccccc3)N1[C@@H]2c1ccccc1OCCO,80*,0.49
COC(=O)C(CC#Cc1ccc2c(c1)[C@]1(C(=O)N2)[C@H](C(N)=O)[C@H]2C(=O)O[C@H](c3ccccc3)[C@H](c3ccccc3)N2[C@@H]1c1ccccc1OCCO)C(=O)OC,142*,-0.79
COc1ccc(CCNC(=O)c2ccc(/C=C3\Oc4ccccc4NC3=O)cc2)cc1OC,19,/
O=[N+]([O-])c1ccc(N2CCN(S(=O)(=O)c3ccc(F)cc3)CC2)cc1NCc1cccnc1,136*,/
Cc1cc(C=C2C(=O)OC(C)(C)OC2=O)c(C)n1-c1ccc(I)cc1,4,/
COc1ccc(S(=O)(=O)N(C)C[C@@H]2OCCCC[C@@H](C)Oc3ccc(NS(=O)(=O)c4cccs4)cc3C(=O)N([C@H](C)CO)C[C@@H]2C)cc1,115*,0.63
CSc1ccc(-c2cc(=O)c3ccccc3o2)cc1,31,/
Cc1ccc2nc(-c3ccncc3)cc(C(=O)NC(C)c3cnn(C)c3C)c2c1 (configuration not stated),2,/
C=CCOc1cc(C)nc(N2CCOCC2)n1,-9,/
O=C(NCc1ccc(-c2cccs2)cc1)C1=Cc2ccccc2OC1,-7,/
CC(C)=CCOc1cc(C)cc2oc(=O)cc(-c3ccccc3)c12,84*,/
CCOC(=O)c1c(SC)n(-c2ccccc2)c(=S)n(-c2ccccc2)c1=O,21,/
COc1ccc([Si](C)(C)[C@@H]2[C@@H](CCn3cc(CCO)nn3)O[C@]3(C(=O)N(Cc4ccc(N5CCOC5=O)cc4)c4ccccc43)[C@H]2C)cc1,39,-0.3
C[C@H]1CN([C@@H](C)CO)C(=O)c2cc(NC(=O)Nc3ccc4c(c3)OCO4)ccc2O[C@@H]1CN(C)Cc1ccc(C(F)(F)F)cc1,94*,0.061
CN(C)C(=O)N1CCC(C(=O)N2CCC3(CC2)OCCO3)CC1,-13,/
Cc1cccc(N2CCN(C(=O)Nc3ccccc3)CC2C)c1 (configuration not stated),10,/
CC(C)(C)c1ccc(NC(=O)c2ccc(C(C)(C)C)s2)cc1,-3,/
NC(=O)c1oc2ccccc2c1NC(=O)CSc1ccccc1,-15,/
O=C(NCc1ccccn1)c1cnn2c(C(F)(F)F)cc(-c3cccs3)nc12,60,/
CN1CCC(N(C)Cc2ccc(-c3ccccc3[N+](=O)[O-])o2)CC1,2,/
CSC(=NCc1ccccc1)Nc1cc(-c2ccccc2)[nH]n1,-11,/
C[C@H]1CN([C@@H](C)CO)C(=O)c2cccc(NS(=O)(=O)c3ccc(F)cc3)c2O[C@@H]1CN(C)Cc1ccc(-c2ccccc2)cc1,105*,0.29
SMILES,U2OS ROS induce,YB-1 expr inh
C[C@@H]1CCCCO[C@@H](CN(C)C(=O)Nc2cccc3ccccc23)[C@@H](C)CN([C@H](C)CO)C(=O)c2cc(NS(=O)(=O)c3ccc(F)cc3)ccc2O1,53,0.15
O=C1O[C@@H](c2ccccc2)[C@@H](c2ccccc2)N2[C@@H](c3ccccc3OCCO)[C@]3(C(=O)Nc4ccc(C#CC5(O)CCCCCC5)cc43)[C@@H](C(=O)NC[C@H](O)c3ccccc3)[C@H]12,60,-0.42
C[C@H]1CN([C@@H](C)CO)C(=O)Cc2cc(NC(=O)Cc3cn(C)c4ccccc34)ccc2O[C@H]1CN(C)C(=O)Nc1ccc(C(F)(F)F)cc1,100*,-0.42
CC(=O)OC1/C=C(/C(=O)O)CC/C=C(/C)C(=O)/C=C\C1(C)C (configuration not stated),90*,0.044
CCn1cc(/C=C(\NC(=O)c2ccccc2)C(=O)N2CCCC2)c2ccccc21,-7,/
C[C@@H]1CCCCO[C@H](CN(C)S(=O)(=O)c2ccc(F)cc2)[C@@H](C)CN([C@H](C)CO)C(=O)c2cc(NS(=O)(=O)c3ccc(F)cc3)ccc2O1,37,0.099
COc1cc(C(=O)OC[C@@]2(O)CO[C@H](OC3C(CO)OC(OC(C)/C=C/C4(O)C(C)CC(O)CC4(C)C)C(O)C3O)[C@@H]2O)cc(OC)c1O (some centres not stated),-6,3.5*
CCOC(=O)c1c(C)n(-c2cccc(C)c2)c2ccc(O)cc12,-4,-0.2
CCOC(=O)c1nnn2c1nc(N(CC)CC)c1ccccc12,37,-0.57
Cc1ccc2oc(=O)c(-c3nc4ccccc4s3)cc2c1,-3,/
C=CCN=C(SC)N1CCN(C(=NCC=C)SC)CC1,-10,/
CN(CC(=O)NCc1ccccn1)S(=O)(=O)c1cc(Br)cnc1N,11,/
COCCOC(=O)N1C(=O)[C@@]2(c3cc(C#Cc4ccc(OC)cc4)ccc31)[C@H](c1ccccc1OCCO)N1[C@H](c3ccccc3)[C@H](c3ccccc3)OC(=O)[C@H]1[C@@H]2C(=O)N1CCN(c2ncccn2)CC1,32,0.08
C[C@@H]1CCCCO[C@@H](CN(C)C(=O)Nc2cccc3ccccc23)[C@@H](C)CN([C@H](C)CO)C(=O)c2cc(NC(=O)NC3CCCCC3)ccc2O1,47,0.091
N#Cc1c(NC(=O)C(F)(F)F)sc2c1CCCC2,-2,/
O=C(CSc1ccc(-c2cccnc2)nn1)c1ccc(F)cc1,4,/
Cc1c2cnn(-c3ccccc3)c(=O)c2c(C)n1CCCC(=O)N(C)Cc1ccccc1,40,/
C=CCNC(=O)[C@H]1[C@@H]2C(=O)O[C@@H](c3ccccc3)[C@@H](c3ccccc3)N2[C@@H](c2ccccc2OCCO)[C@]12C(=O)N(C(=O)OCCOC)c1ccccc12,178*,0.09
COC(=O)C1=CN(C(CC(C)C)C(=O)OC)C=C(C(=O)OC)C1c1ccc(Br)cc1 (configuration not stated),95*,-0.57
COc1ccc(C2C(C(=O)Nc3cc(OC)c(Cl)cc3OC)=C(C)Nc3ncnn32)c(OC)c1 (configuration not stated),136*,/
Cc1csc2sc(-c3ccnc(SCC(=O)c4ccccc4)n3)c(C)c12,21,0.17
COc1cc(O)c2c(=O)c(OC)c(-c3cc(O)c(OC)c(OC)c3)oc2c1,11,0.71
CCOC(=O)c1c(C(C)(C)C)oc2ccc(OCC(=O)OC)cc12,60,-0.37
Cc1cccc(NC(=O)CN2C(=O)CC(C)S(=O)(=O)c3ccccc32)c1 (configuration not stated),-11,/
CCOc1ccccc1NC(=O)c1ccc(Br)cc1,-5,/
SMILES,U2OS ROS induce,YB-1 expr inh
C[C@H](CO)N1C[C@H](C)[C@H](CN(C)C(=O)Nc2ccc(C(F)(F)F)cc2)Oc2ccc(NC(=O)Cc3cn(C)c4ccccc34)cc2CC1=O,8,-0.043
Cn1c(SCCC(=O)O)nnc1-c1ccncc1,66,/
C[C@@H]1CN([C@@H](C)CO)C(=O)Cc2cc(NC(=O)c3ccncc3)ccc2O[C@@H]1CN(C)Cc1ccc(Oc2ccccc2)cc1,5,-0.065
C[C@H](CO)N1C[C@H](C)[C@H](CN(C)C(=O)Nc2ccccc2)Oc2ccc(NC(=O)Cc3ccccc3)cc2CC1=O,-2,4.6*
C[C@@H]1CN([C@H](C)CO)C(=O)c2cc(NC(=O)C3CCCCC3)ccc2O[C@H]1CN(C)Cc1ccc(Oc2ccccc2)cc1,9,-0.0038
O=C(O)CCC(=O)Nc1ccc(Cc2ccncc2)cc1,-14,8.6*
COc1cccc(-c2ncc(-c3ccccc3)o2)c1,85*,0.026
COc1cc2c(cc1OC)N1C(=O)C[C@]34C=CCN5CC[C@@H]2[C@@H](CC3)[C@]514,86*,0.16
CC(/C=C/C1(O)C(C)CC(O)CC1(C)C)OC1OC(CO)C(O)C(O)C1O (configuration not stated),-6,1.9

# Assay outcomes (PubChem BioAssay)
